A short description of test [1]: liver-stage malaria parasite load reduction – cell-based, known kinase inhibitor set, luminescence, hepatoma host viability (AID 624392).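 Also: infected cells incubated roughly two days before readout.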 The conditions noted are these: Plasmodium liver stage in hepatoma cells, luciferase luminescence, concentration not given here; liver cell % of control: measured here: host liver cell viability; parasite % of control: stronger effect = lower value.

Test [2] in a line: altered dexamethasone sensitivity, NF-kB reporter, cell-based, luciferase, IL-1B stimulus (AID 624486).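 As to percent of negative control (+Dex): 100% = mean signal of vehicle control wells on the plate.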 The conditions noted are these: IL-1B + dexamethasone, luminescence; percent of negative control (+Dex): actives lie on both sides, concentration not given here; z-score: measured here: IL-1B alone, no Dex.
A short description of test [3]: C. elegans survival during P. aeruginosa infection – whole organism (AID 651566).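 Also: tested at 14 µM; sign flipped so higher z means a lower ratio.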 The note with it: C. elegans killed by P. aeruginosa, survival ratio.
The nature of test [4]: pro-inflammatory signaling induction in mouse macrophages – cell-based, murine, luminescence (AID 652131). The conditions noted are these: murine macrophage pro-inflammatory reporter, stronger effect = higher value.
Test [5] has as its target Cellular tumor antigen p53 (Homo sapiens) (UniProt P04637). As to the kind of experiment: GFP-p53 level modulators in HPV16+ cells – imaging, known kinase inhibitor set, EGFP/DsRed ratio (AID 1053116).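 Also: cells exposed to compounds for 24 h at 37 °C before reading.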 The note with it: GFP-p53 stability, stronger effect = higher value; EGFP object count: measured here: GFP-p53 positive objects count.
Test [6] is described as follows: inducers of IRF3 signaling, differentiated THP-1 – cell-based, PMA-stimulated THP-1, luminescence (AID 1053176). The conditions noted are these: PMA-differentiated THP-1, IRF3 reporter luminescence; stronger effect = higher value.
Test [7] in a line: MELAS cybrid and Rieske KO viability enhancers – cell-based, MELAS cybrids, Rieske KO mouse fibroblasts, CellTiter-Glo, primary screen (AID 1508586;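 active = mean z-score across replicates of 1.96 or higher in either the MELAS or the Rieske mutant cell line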;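 also: z relative to plate mean and SD of compound and empty wells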). The note with it: low glucose.
[8] abbreviates: MELAS cybrid survival, CellTiter-Glo 48 h, stronger effect = higher value.
Where [9] appears, read: Rieske KO mouse fibroblast survival, CellTiter-Glo 72 h.

Structures are written as SMILES. Calls of active or inactive are those of the source. Unless noted, no rule for the calls is given here.

Chain of Cellular tumor antigen p53 (Homo sapiens) (P04637 whole entry, looked up): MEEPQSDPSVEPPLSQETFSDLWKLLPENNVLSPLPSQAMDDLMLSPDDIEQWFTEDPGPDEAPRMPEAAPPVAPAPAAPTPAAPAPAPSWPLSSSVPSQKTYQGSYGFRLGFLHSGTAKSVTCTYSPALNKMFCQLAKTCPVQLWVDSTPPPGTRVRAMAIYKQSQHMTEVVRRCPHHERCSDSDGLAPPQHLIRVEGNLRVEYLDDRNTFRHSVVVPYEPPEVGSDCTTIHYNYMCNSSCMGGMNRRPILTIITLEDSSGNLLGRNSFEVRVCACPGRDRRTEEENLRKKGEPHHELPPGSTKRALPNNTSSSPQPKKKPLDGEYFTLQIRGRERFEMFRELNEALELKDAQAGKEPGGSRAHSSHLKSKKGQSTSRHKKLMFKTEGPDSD

`CCCNc1cccc(-n2ncc3c(N/N=C/c4ccncc4)ncnc32)c1` returned a liver cell % of control in test [1] of 95.8%. In addition, in test [1], the parasite % of control is 39.7% (inactive). For the same compound, the percent of negative control (+Dex) in test [2] is 90% (inactive). The z-score in test [2] is -0.38; in test [3], 0.37 (inactive); in test [4], -1.11 (inactive); in test [7] (setting [8]), 1.12 (inactive); in test [7] (setting [9]), -0.108. For the same compound, the EGFP object count in test [5] worked out at 8.5. In test [5], the EGFP/DsRed ratio is 0.328 (inactive). For the same compound, in test [6], the fraction signal was -0.005 (inactive).

In turn, `CCn1c(-c2nonc2N)nc2cncc(C(=O)N3CCNCC3)c21` came in with a liver cell % of control in test [1] of 101%. The parasite % of control in test [1] is 140% (inactive). Moreover, in test [2], the percent of negative control (+Dex) is 111% (inactive). Moreover, the z-score in test [2] is 0.555; in test [3], -0.355 (inactive); in test [4], 0.864 (inactive); in test [7] (setting [8]) it was -0.623 (inactive); in test [7] (setting [9]), 0.0786. For the same compound, the EGFP object count in test [5] was 8. In addition, the EGFP/DsRed ratio in test [5] is 0.129 (inactive). For the same compound, the fraction signal in test [6] is -0.005 (inactive).

In test [1], `Fc1ccc(-c2ncn(CCCN3CCOCC3)c2-c2ccncc2)cc1` had a liver cell % of control of 110%. Besides, the parasite % of control in test [1] is 145% (inactive). For the same compound, the percent of negative control (+Dex) in test [2] was 98.5% (inactive). Moreover, the z-score in test [2] was 1.32; in test [3], 0.18 (inactive); in test [4], -0.092 (inactive); in test [7] (setting [8]) it was -1.02 (inactive); in test [7] (setting [9]), 0.219. Besides, the EGFP object count in test [5] turned out to be 4. For the same compound, in test [5], the EGFP/DsRed ratio was 0.0405 (inactive). Further, the fraction signal in test [6] is -0.0075 (inactive).

As to `COC(=O)c1ccc2c(c1)/C(=C\c1cc(Br)c(O)c(Br)c1)C(=O)N2`, the liver cell % of control in test [1] was 150%. In addition, in test [1], the parasite % of control is 12.2% (active). In addition, in test [2], the percent of negative control (+Dex) was 110% (inactive). The z-score is 0.355 in test [2]; -0.645 (inactive) in test [3]; -0.838 (inactive) in test [4]; -0.186 (inactive) in test [7] (setting [8]); -0.227 in test [7] (setting [9]). The EGFP object count in test [5] is 1. Moreover, in test [5], the EGFP/DsRed ratio was 0.00779 (inactive). In addition, in test [6], the fraction signal was -0.012 (inactive).

Compound `CC(C)c1ccc(-c2cc(C3CNNC3c3ccccn3)ccn2)cc1` (centres undefined) yielded a liver cell % of control in test [1] of 100%. The parasite % of control in test [1] is 117% (inactive). Moreover, the percent of negative control (+Dex) in test [2] is 95.5% (inactive). Also, the z-score is 0.855 in test [2]; 0.505 (inactive) in test [3]; 0.704 (inactive) in test [4]; 0.0399 (inactive) in test [7] (setting [8]); -0.129 in test [7] (setting [9]). Moreover, the EGFP object count in test [5] worked out at 2. For the same compound, the EGFP/DsRed ratio in test [5] is 0.021 (inactive). Further, in test [6], the fraction signal was -0.0085 (inactive).

In turn, `CC1=C(C(=O)Nc2ccc3[nH]ncc3c2)C(c2ccc(F)cc2)N=C(c2ccc(C(F)(F)F)nc2)N1` (centres undefined) displayed a liver cell % of control in test [1] of 102%. Also, the parasite % of control in test [1] is 138% (inactive). Further, in test [2], the percent of negative control (+Dex) is 86% (inactive). Also, the z-score in test [2] was -1.21; in test [3], 0.02 (inactive); in test [4] it was 0.13 (inactive); in test [7] (setting [8]) it was -0.75 (inactive); in test [7] (setting [9]) it was -0.3. Further, the EGFP object count in test [5] amounted to 2. Also, in test [5], the EGFP/DsRed ratio was 0.0614 (inactive). In addition, the fraction signal in test [6] was -0.004 (inactive).

In turn, `CCN1CCC(C(=O)NC2NNC3NNC(c4cccc(F)c4F)CC32)CC1` (centres undefined) had a liver cell % of control in test [1] of 73.6%. Moreover, the parasite % of control in test [1] is 144% (inactive). Besides, the percent of negative control (+Dex) in test [2] is 114% (inactive). In addition, the z-score in test [2] is -0.315; in test [3], -0.46 (inactive); in test [4], 2.7 (inactive); in test [7] (setting [8]), -0.831 (inactive); in test [7] (setting [9]), -0.194. The EGFP object count in test [5] was found to be 15. Besides, in test [5], the EGFP/DsRed ratio was 0.326 (inactive). The fraction signal in test [6] was -0.002 (inactive).

`NS(=O)(=O)c1ccc(N=Nc2c(=O)[nH]c3ccc4[nH]cccc4c23)cc1` had a liver cell % of control in test [1] of 108%. In addition, the parasite % of control in test [1] is 91% (inactive). The percent of negative control (+Dex) in test [2] was 144% (active). Besides, the z-score in test [2] was 1.98; in test [3], 1.48 (inactive); in test [4], -1.63 (inactive); in test [7] (setting [8]), 2.43 (active); in test [7] (setting [9]) it was 0.199. Further, the EGFP object count in test [5] was found to be 1.5. For the same compound, the EGFP/DsRed ratio in test [5] was 0.0128 (inactive). Also, the fraction signal in test [6] is -0.0065 (inactive).

Consider `CS(=O)(=O)CCNCc1cc(-c2cc3c(Nc4ccc(OCc5cccc(F)c5)c(Cl)c4)ncnc3s2)cs1`, for which the liver cell % of control in test [1] worked out at 91.2%. The parasite % of control in test [1] was 132% (inactive). Further, in test [2], the percent of negative control (+Dex) is 79.5% (inactive). For the same compound, the z-score in test [2] is -0.645; in test [3], 0.375 (inactive); in test [4], 0.207 (inactive); in test [7] (setting [8]), -0.394 (inactive); in test [7] (setting [9]), -0.666. The EGFP object count in test [5] amounted to 4.5. The EGFP/DsRed ratio in test [5] is 0.11 (inactive). Moreover, the fraction signal in test [6] was -0.0035 (inactive).

Source of the values: PubChem BioAssay.
